In the library only some 12% were active in any assay of this set; here they are far more common.
MARV entry inh – qHTS for inhibitors of binding or entry into cells for Marburg Virus | Potency, µM (series often up to 37.8 µM), for the others: top-dose activity change, negative = inhibition, actives largely listed as inhibitors | Marburg virus pseudotyped entry inhibition, cell reporter | AID 540276, 2011 | 1.8% of 300,000 active; calls by dose curve; tested in HEK293 cells; note: potency is the fitted concentration of half-maximal effect; % is set by controls: 0 for no effect and ±100 for the full control effect
Lassa entry inh – qHTS for Inhibitors of binding or entry into cells for Lassa Virus | Lassa virus pseudotype entry inhibition, cell reporter | Potency, µM (doses to about 37.9 µM), for inactives: at the highest dose activity change, negative = inhibition, actives largely listed as inhibitors | 1.2% of 300,000 active | AID 540256, 2011; calls by dose curve; tested in HEK293 cells; note: potency is the fitted concentration of half-maximal effect; % is set by controls: 0 for no effect and ±100 for the full control effect; nearly all actives have a fitted effect of over 50% in size
Shiga toxin inh – A qHTS for Small Molecule Inhibitors of Shiga Toxin | Vero cells, Shiga toxin protein synthesis inhibition reporter | inhibition, % at 38.7 µM | 9.2% of 290,000 active; in the data active = inhibition mostly above about 28%, no sharp cut-off; inactive = mostly below about 43%; note: 0% is about no effect
CHX counter – Cycloheximide Counterscreen for Small Molecule Inhibitors of Shiga Toxin. cell reporter, cycloheximide protein synthesis inhibition counterscreen. max response, %. 12% of 300,000 active; in the data active = max response mostly above about 13%, no sharp cut-off; inactive = mostly below about 14%; note: read at 38.3 µM for the half of the compounds with a filed dose; 0% is about no effect
* marks the source's active call; other numbers are inactive results; u = inconclusive; x = not tested or not shown; + = active, no number; ! = not active in a repeat; [ ] = dose if it differs, or a comment.

SMILES | MARV entry inh | Lassa entry inh | Shiga toxin inh | CHX counter
COCC(=O)NNS(=O)(=O)c1ccccc1[N+](=O)[O-] | 11% | -7% | -14 | -1
Clc1cccc(OCc2nc(-c3ccncc3)no2)c1 | x | x | 45 | 34*
COc1ccccc1-n1c(SCC(=O)c2ccc(O)cc2O)nc2cc([N+](=O)[O-])ccc21 | 2.2µM* | 4% | -4 | 2
CC(C)Nc1nc(Cl)nc(NC2CCCCC2)n1 | x | x | 14 | 10
COCCN1Cc2cccc(C(=O)Nc3ccc4c(c3)OCCO4)c2C1=O | x | x | 65* | 31*
COc1ccc(CCN(C)CCc2ccc(OC)c(OC)c2)cc1OC | 5µM*! | -22% | x | x
CN1CCN(c2ccc(NC(=S)NC(=O)/C=C/c3ccco3)cc2)CC1 | u | 22%[46.1 µM] | 106* | 44*
Cc1ccc(C(=O)CSc2cc(C)nc(SCC(=O)c3ccccc3)n2)cc1 | u | u | -19 | -4
CC1(C)Cc2nc3sc(C(N)=O)c(N)c3cc2CO1 | x | x | 31 | 31*
Cc1cc2ccccc2c(=O)[nH]1 | 14% | 25% | -3 | -1
CN1C(C(=O)NCc2ccc(OC(F)(F)F)cc2)CC2Cn3c(nc4ccccc43)C21 (stereo not drawn) | x | x | 6 | -1
COc1cc(/C=C2/C(=N)N3N=C(CC(=O)N4CCOCC4)SC3=NC2=O)ccc1OC(C)c1ccccc1 (stereo not drawn) | x | x | -1 | 10
O=S(=O)(c1ccc(SCc2ccc(Br)cc2)nc1)N1CCCCC1 | 0% | -18% | x | x
Cc1ccc(NC(=O)O/N=C/c2ccc(F)cc2)cc1 | x | x | 47* | 33*
COc1cc(/C=C/C(=O)c2ccc(O)cc2O)ccc1O | x | x | 68* | 32*
CCCC/C=C/[C@H](c1ccccc1)[C@H](CO)Cc1cnc2ccccc2c1 | x | x | 13 | -2
Nc1ccccc1C(=O)NNC1=C(C(=O)C(F)(F)F)CCC1 | 6%[46.1 µM] | -21% | 95* | 46*
CC[C@H](C)[C@H](NC(=O)CNC(=O)[C@H](CCCNC(=N)N)NC(=O)CNC(=O)[C@@H](NC(=O)[C@H](Cc1ccc(O)cc1)NC(=O)[C@H](Cc1c[nH]c2ccccc12)NC(=O)[C@H](C)NC(=O)[C@@H]1CCCN1C(=O)[C@H](CC(N)=O)NC(=O)[C@@H](NC(=O)[C@H](CC(=O)O)NC(=O)[C@@H]1CCCN1C(=O)[C@@H](N)[C@@H](C)O)[C@@H](C)CC)[C@@H](C)O)C(=O)N[C@@H](CCCNC(=N)N)C(=O)N1CCC[C@H]1C(=O)N[C@H](C(=O)NCC(=O)N[C@@H](CCCNC(=N)N)C(=O)N[C@@H](Cc1ccccc1)C(N)=O)C(C)C | x | x | -6 | -6
CC(=O)c1ccc(N2CCN(C(=O)c3cc(-c4ccncc4)nc4ccc(Cl)cc34)CC2)cc1 | u | 7% | 24 | 14*
CN(C)CCCOc1ccc(Cl)cc1Br | u | 44%[14.3 µM] | -9 | -2
COc1ccccc1Nc1ncccc1C(=O)O | 15% | 0% | 17 | -1
CCC12CN3CC(CC)(CN(C1)C3c1c(O)ccc3ccccc13)C2=O (stereo not drawn) | -10% | u | -10 | -2
COc1ccc(NC(=O)c2c(C)oc3ccc(O)c(CN4CCCCCC4)c23)cc1Cl | 4.5µM* | u | x | x
Cc1cccc(C(=O)OCC(=O)N2CCN(C(=O)c3ccco3)CC2)c1O | 3%[46.1 µM] | u | x | x
CC(C)Sc1ncc(Cl)c(C(=O)N(Cc2ccc(N(C)C)cc2)C2CCS(=O)(=O)C2)n1 (stereo not drawn) | u | -17%[46.1 µM] | x | x
SMILES | MARV entry inh | Lassa entry inh | Shiga toxin inh | CHX counter
CCOc1ccc(-c2ccc(SCC(=O)N3CCN(c4ccccc4)CC3)nn2)cc1 | 11% | 6% | 3 | 3
COCCNC(=S)N1CCN(c2nc(-c3ccc(Cl)cc3)cs2)CC1 | -22%[46.1 µM] | 28%[46.1 µM] | 13 | -2
N=C1S/C(=C\c2cccc3ccccc23)C(=O)N1c1ccc(F)cc1 | u | 8.9µM* | 25 | 0
Nc1nc(NCC2CCC(CNS(=O)(=O)c3cccc4ccccc34)CC2)nc2ccccc12 (stereo not drawn) | x | x | -15 | -7
COc1ccc(C(=O)c2ccc(OC)cc2O)c(O)c1 | -1%[46.1 µM] | 27% | 47 | 11
O=c1c(C=NCCN2CCNCC2)c(O)n(C2CCCCC2)c(=O)n1C1CCCCC1 | 21µM* | 17%[14.3 µM] | -15 | -4
Cc1nnc(-c2ccccc2)[nH]c1=O | 1%[46.1 µM] | -8%[46.1 µM] | -7 | 6
Brc1ccccc1C1CC(c2ccccc2)=Nc2ccccc2N1 (stereo not drawn) | u | u | 91* | 97*
CCOc1ccc(S(=O)(=O)Nc2cc(S(=O)(=O)N(CC)CC)ccc2N2CCCC2)cc1 | u | -23% | -6 | 1
O=C(Nc1ccc(F)cc1)C1COc2ccccc2O1 (stereo not drawn) | x | x | 39 | 20*
O=C(Nc1ccc2nsnc2c1)N1CCCCCC1 | 27% | 8% | 109 | 43*
Cc1ccc(S(=O)(=O)NC(=O)Nc2ccc(OC(F)F)cc2)cc1 | x | x | 3 | -3
O=C(Nc1nnc(C(F)(F)F)s1)c1cccnc1 | -4% | -8% | 65* | 39*
O=C(Nc1cccc(Cl)c1)N1N=CCC1c1ccccc1 (stereo not drawn) | u | -22% | 10 | -3
Cc1ccc(C(=O)Nc2ccc3c(c2)nc2n3CCSC2)cc1 | u | u | 52 | 31*
COc1ccc(C(=O)N(Cc2ccccc2)c2cccc(C)c2)cc1 | x | x | 24* | 21
CN(C)S(=O)(=O)c1ccc(NC(=O)c2ccc3ncsc3c2)cc1 | x | x | 62* | 22
N#C/C(=C\c1ccc2c(c1)OCCO2)C(=O)Nc1ccc(C(=O)O)cc1 | x | x | 113* | 78*
CC(=O)N1CCC(=NNc2nc3ccccc3[nH]2)CC1 | u | 0%[46.1 µM] | 35* | 31*
Cc1ccc(C(=O)OCC(=O)NCc2cccs2)cc1C | 0%[46.1 µM] | 0% | 11 | 14*
Cc1cc(C)c2nc(N3CCCC(C(=O)NC4CCCC4)C3)sc2c1 (stereo not drawn) | -23%[46.1 µM] | 5%[46.1 µM] | 5 | 12
Cc1cccc(Cn2c(=O)n(CCCCC(=O)NCc3ccc4c(c3)OCO4)c(=O)c3ccccc32)c1 | u | 8%[46.1 µM] | x | x
COc1ccc(-c2cc(C(F)(F)F)nc(-n3ccnc3C)n2)cc1 | 0% | -3% | -4 | -2
CCOC(=O)CN1C(=O)[C@@]2(CC(C)=C[C@@H](COCc3ccccc3)O2)c2ccccc21 | 7%[14.2 µM] | u | x | x
COc1cccc(NC(=O)c2nc3ncccn3n2)c1 | -9% | 15% | 65* | 48*
SMILES | MARV entry inh | Lassa entry inh | Shiga toxin inh | CHX counter
COc1cc(/C=C2\SC(=S)N(Nc3ncc(C(F)(F)F)cc3Cl)C2=O)ccc1O | u | -30% | 29 | 14*
COc1ccc(N2C(=O)c3ccccc3NC2(C)C)cc1 | u | u | 73* | 15
COc1cc(/C=C(\C#N)C(=O)N2CCOCC2)ccc1OCc1ccccc1 | 26%[46.1 µM] | x | 40 | 3
COc1cc(C)c(CN2CCC(n3nccc3NC(=O)C3CC3)CC2)cc1C | u | u | -4 | -1
CCn1nnc(NC(=O)c2ccccc2Br)n1 | 6% | 21% | 71* | 27*
COc1ccc(-c2csc(-n3ncc(-c4cccs4)c3N)n2)cc1 | -24% | -19% | 31 | 4
COc1cc(-c2nc3ncccn3c2Nc2ccc(C)cc2C)ccc1O | u | -29%[46.1 µM] | x | x
CC(=O)NNc1nc(-c2ccc(C)cc2)cs1 | u | 1% | 71* | 23*
O=c1n(CC2CO2)c(=O)n(CC2CO2)c(=O)n1CC1CO1 (stereo not drawn) | 0.45µM* | u | x | x
O=C(/C=C/c1cccs1)NCc1ccccc1 | u | 11% | 41 | 35*
CC(=C\c1ccccc1)/C=C1/SC(=S)N(C(C(=O)O)C(C)C)C1=O (stereo not drawn) | -2%[46.1 µM] | 10%[46.1 µM] | -2 | -2
COc1ccc2ccccc2c1/C=N/NC(=O)c1ccccc1F | 18% | -3% | 26 | 11*
CC(Cc1cccs1)NC(=S)Nc1ccc(Cl)c(Cl)c1 (stereo not drawn) | -6% | -10% | + | 11
CCOc1ccc(-c2cn3ccccc3n2)cc1[N+](=O)[O-] | u | u | 67* | 38*
C/C(=N\Nc1ccc(F)cc1F)c1cccs1 | x | x | 64 | 35*
CCC(C)c1ccc(OCC(=O)Nc2ccc(CN3CCOCC3)cc2)cc1 (stereo not drawn) | -8% | -7% | -5 | 11
CC(C)CCNC(=O)c1cc(-c2cccnc2)nc2ccc(S(=O)(=O)N3CCC(C)CC3)cc12 | x | 15%[46.1 µM] | x | x

Screening results: PubChem, National Center for Advancing Translational Sciences (NCATS)
